Assay outcomes as filed in PubChem.
Shown is part of a subset that was picked to be rich in hits.
GALC G270D act = galactocerebrosidase G270D activity enhancement, cell-based; P54803; 145M-Twi-hGALC-G270D cells (Twitcher mouse brain line with human GALC G270D), HMU-beta-Gal fluorescence, 48 h; Potency, µM (doses to about 57.5 µM), actives largely listed as activators; hit rate 0.1% among 45,000; AID 1159614; note: 0% is about no effect; nearly all actives have a fitted effect of over 65% in size
Target sequence (P54803 whole entry G286D): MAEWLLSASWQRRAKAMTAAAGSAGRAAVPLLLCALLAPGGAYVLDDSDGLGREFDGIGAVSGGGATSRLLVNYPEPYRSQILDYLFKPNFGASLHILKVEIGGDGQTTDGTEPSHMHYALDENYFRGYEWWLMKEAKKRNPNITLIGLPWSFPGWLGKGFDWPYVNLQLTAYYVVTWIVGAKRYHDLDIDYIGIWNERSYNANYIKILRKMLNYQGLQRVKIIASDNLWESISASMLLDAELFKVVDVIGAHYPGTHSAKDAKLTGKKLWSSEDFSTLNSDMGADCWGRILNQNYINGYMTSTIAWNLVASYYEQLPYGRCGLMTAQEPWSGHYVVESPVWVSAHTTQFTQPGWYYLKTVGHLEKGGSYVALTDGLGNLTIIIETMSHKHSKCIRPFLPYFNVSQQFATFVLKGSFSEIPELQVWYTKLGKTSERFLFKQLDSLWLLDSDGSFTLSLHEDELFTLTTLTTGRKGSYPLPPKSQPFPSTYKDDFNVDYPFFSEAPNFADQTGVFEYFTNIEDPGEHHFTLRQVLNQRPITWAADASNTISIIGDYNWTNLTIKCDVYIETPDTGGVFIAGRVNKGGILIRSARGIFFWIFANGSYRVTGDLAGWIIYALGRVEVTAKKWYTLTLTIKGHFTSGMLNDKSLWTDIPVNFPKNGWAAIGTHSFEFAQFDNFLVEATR
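Fluorescence readout: HMU-β-gal cleavage by mutant GALC (0.1 mM final, citrate/phosphate pH 5.2 with 1 mg/mL taurocholate), stopped with carbonate/bicarbonate plus Triton X-100. Cells: murine Twitcher 145M-Twi expressing human G270D GALC; qHTS for activators.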
FH mod = Identification of activators of human fumarate hydratase by quantitative high-throughput screening. Fumarate hydratase, mitochondrial (Homo sapiens), P07954. FH coupled MDH/diaphorase resazurin fluorescence, 15 min. Potency, µM (series often up to 79.9 µM), for inactives: at the top dose activity change, negative = inhibition, hits mostly inhibitors. hit rate 0.22% among 54,000. AID 1347055, 2019; note: % is set by controls: 0 for no effect and ±100 for the full control effect; the screen sought activators but most active calls are inhibition curves; nearly all actives have a fitted effect of over 45% in size
p53null 39C kill = p53 null cell cytotoxicity, nonpermissive temperature. H1299 p53-null (neo) cells, 39C, ATPlite viability, 24 h. Potency, µM (highest dose often 46.1 µM), for the others: top-dose activity, negative = cell killing, hits mostly cytotoxic. hit rate 0.97% among 55,000. AID 904;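 note: 0% = DMSO only and -100% = full killing by 100 µM tamoxifen; nearly all actives have a fitted effect of over 50% in size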
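H1299 lung cancer cells, p53-null (H1299-neo) or expressing p53 A138V (H1299-p53A138V), were plated overnight at 37C, then exposed to compounds at up to 46 uM for 24 hr at 39C. Viability was read by ATP-based luminescence.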
NTMT1 inhibitor = inhibitors of human N-terminal methyltransferase NTMT1; NTMT1 MTase-Glo SAH luminescence, purified enzyme; hit rate 2.5% among 59,000; AID 1645870; Q9BV86; Potency, µM (titrated, usually from 114 µM), inactives show at the top dose activity change, negative = inhibition, actives largely listed as inhibitors;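 note: plate controls were DMSO vehicle for no effect and no enzyme for full effect; nearly all actives have a fitted effect of over 65% in size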
p53null 32C tox = p53 null cell cytotoxicity, permissive temperature | H1299-neo p53 null cells, ATP luminescence, 24 h, 32C | hit rate 0.62% among 55,000 | Potency, µM (highest dose often 46.1 µM), for the others: at the highest dose activity change, negative = cytotoxicity, hits mostly cytotoxic;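 note: 0% = DMSO only and -100% = full killing by 100 µM tamoxifen; nearly all actives have a fitted effect of over 55% in size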
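Luminescent ATP readout gave cell viability of p53-null H1299-neo cells after a 24 h compound exposure at the permissive 32C. Titrations ran up to 46 uM, and AC50s were fitted with the standard Hill equation.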
Starred values were filed as active, the others as inactive; i = inactive; ? = inconclusive; . = not tested or not shown; ! = not confirmed by another sample; [ ] = another dose, or the depositor's remark. Calls come from the whole dose curve; as a rule, active = well fitted curve in the direction sought with a large enough effect; inconclusive = small, poorly fitted or top-dose-only effect, or another doubt; inactive = no such curve, though single readings can be large; an effect the other way counts as inactive or inconclusive. Potency is the fitted concentration of half-maximal effect.

SMILES	GALC G270D act	FH mod	p53null 39C kill	NTMT1 inhibitor	p53null 32C tox
CNc1nnc(-c2ccc(N(C)C)cc2)s1	.	.	7.94µM*	.	8.91µM*
Cc1cc(-c2ccccc2)n2ncc(C(=O)Nc3ccc(Cl)c(Cl)c3)c2n1	.	.	.	12.8%	.
CCN(CC)S(=O)(=O)c1ccc2c(c1)c(=O)c(C(=O)NCc1ccccc1Cl)cn2C	i	-4.7%	5.01µM*	-15.1%	?
CCc1cnc2c(c1SC(C(C)=O)C(=O)N(C)C)c(=O)n(C)c(=O)n2C (configuration not stated)	i	-2.8%	-7.4%	25.1µM*	7.4%
CCCCN(C)C(=O)c1cn(C)c2ccc(S(=O)(=O)N(C)C)cc2c1=O	.	.	8.0%	.	1.3%
c1nc(NCc2ccc3c(c2)OCO3)c2cc(-c3ccoc3)ccc2n1	.	.	.	1.2%	.
Nc1ncnc2c1ncn2[C@@H]1O[C@H](COP(=O)(O)OP(=O)(O)OP(=O)(O)OP(=O)(O)OC[C@@H]2O[C@H](n3cnc4c(N)ncnc43)[C@@H](O)C2O)C(O)[C@H]1O (some centres not stated)	.	0.1%[53.3 µM]	.	.	.
COc1ccc(-c2nc3ccccc3n2Cc2ccc(Cl)cc2)cc1	i	-37.9%	3.98µM*	-13.4%	55.9%
COCc1nn2cc(-c3ccc(C)cc3)nc2s1	i	4.8%	10µM*	?	10µM*
COc1ccc(C(=O)COC(=O)CCCC(=O)Nc2ccc(C(C)=O)cc2)cc1	i	-11.1%	25.2%	20.0%	-5.9%
Cc1cccn2c(=O)c3cc(C(=O)NCc4ccccc4)c(=N)n(CCOCCO)c3nc12	10µM*	-0.1%	16.6%	0.9%	1.3%
O=C(NCCN1CCCCC1)c1ccc(Cn2c(SCc3ccccc3)nc3cccnc32)cc1	i	-11.8%	12.6µM*	39.8µM*	15.8µM*
COc1ccc(C(=O)Nc2nc(-c3ccccc3)cs2)c(OC)c1	.	.	.	4.7%[57.5 µM]	.
CCCCN(C)CCCNC(=O)C1CCN(c2nc3ccc(CC)cc3s2)CC1	i	-4.9%	12.6µM*	?	?
O=[S+]([O-])(Nc1ccc(-c2ccccc2)cc1)c1ccc(NCc2ccc(Cl)cc2O)cc1	.	.	.	-4.8%	.
CN(C)C/C=C/C(=O)Nc1cccc(C(=O)Nc2ccc(Nc3nccc(-c4cccnc4)n3)cc2)c1	.	-5.9%	.	?	.
CN1CCN(S(=O)(=O)c2ccc(-c3cnc(N)c(C(=O)Nc4cccnc4)n3)cc2)CC1	.	11.5%[53.3 µM]	.	15.0%[29.8 µM]	.
Cc1cccn2c(=O)cc(CSc3nnc(NC(=O)COc4ccccc4)s3)nc12	i	-29.3%	4.7%	39.8µM*	-4.5%
CCc1ccc(CNC(=O)c2ccc3c(c2)c(C)c(C)n3Cc2ccccc2)cc1	i	-15.1%	1.8%	?	6.6%
O=C(NCCc1ccccc1Cl)c1ccc2c(c1)nc1n2CCOC1	i	-24.1%	5.01µM*	1.0%	10µM*
CCN(CC)CCCCNc1nc2cc(Cl)c(Cl)cc2nc1-c1ccc(-c2cccs2)s1	.	6.5%[53.3 µM]	.	20µM*!	.
CN(C)CCNC(=O)COc1c2cccc1Cc1cccc(c1OCC(=O)NCCN(C)C)Cc1cccc(c1OCC(=O)NCCN(C)C)Cc1cccc(c1OCC(=O)NCCN(C)C)C2	.	.	.	-14.4%[29.8 µM]	.
CCOc1ccc2nc3cc(N)ccc3c(N)c2c1	i	-9.7%[53.3 µM]	.	20µM*	.
C=CCNC1=C2C[C@@H](C)C[C@H](OC)[C@@H](O)[C@@H](C)C=C(C)[C@H](OC(N)=O)[C@@H](OC)C=CC=C(C)C(=O)NC(=CC1=O)C2=O	.	-4.6%[53.3 µM]	.	-4.3%[57.5 µM]	.
COc1cc(C2Oc3c(OC)cc(/C=C/C(=O)OC[C@H]4O[C@@H](OC(C)(C)C(=O)O)[C@H](O)[C@@H](O)[C@@H]4O)cc3C2CO)ccc1O (some centres not stated)	.	12.2%[20.6 µM]	.	-14.7%[12.6 µM]	.
SMILES	GALC G270D act	FH mod	p53null 39C kill	NTMT1 inhibitor	p53null 32C tox
CC(C)(C)c1[nH]cnc1/C=c1\[nH]c(=O)/c(=C/c2ccccc2)[nH]c1=O	.	.	.	21.5%	.
COCCCNC(=O)c1ccc2c(c1)nc1n2CCCCC1	i	9.1%	12.6µM*	-1.1%	?
Cc1ccc(NC(=O)N2CCc3ccccc32)cc1	.	.	5.01µM*	.	5.62µM*
Cc1ccc(Nc2c(-c3ccc(C)o3)nc3cccc(C)n23)cc1	i	?	4.5%	7.94µM*	39.4%
Cn1nnc2c(N3CCN(c4cccc(C(F)(F)F)c4)CC3)ncnc21	i	6.2%	8.8%	4.4%	0.9%
COCCCOc1ccnc(CS(=O)c2nc3ccccc3[nH]2)c1C (configuration not stated)	i	2.5%	.	17.8µM*!	.
